Source: PubChem
PD-1 reversal – activators reversing PD-1 mediated T-cell inhibition | primary human CD4 T cells, PD-L1 beads, CellTiter-Glo 96 h | activation, % (test concentration not listed) | 29,000 tested, under 10 active | AID 2316; call rule not given here
NOMO-1 viab – STK33 inhibitor candidate reducing NOMO-1 cell viability; inhibition, % (concentration not given with the values); actives 7.5% (n = 37,000); NOMO-1 AML viability, CellTiter-Glo luminescence, 72 h; in the data active means inhibition above about 80%; inconclusive means no clear call, values can overlap the other calls
U2OS ROS induce – raises reactive oxygen species in U2OS cancer cells; U2OS ROS induction, H2DCF-DA fluorescence; ROS induction (% of piperlongumine), % at 10 µM; actives 2% (n = 46,000); AID 624156; in the data active means ROS induction above about 79%, passing the limit was not always enough; inconclusive means no clear call, values can overlap the other calls
Numbers stand for hits; . = inactive; ? = inconclusive; / = no result shown. The sample as a whole holds a higher share of hits than the screen did.

SMILES | PD-1 reversal | NOMO-1 viab | U2OS ROS induce
C[C@@H]1CN([C@H](C)CO)C(=O)Cc2cc(NC(=O)C3CC3)ccc2O[C@@H]1CN(C)S(=O)(=O)c1ccc(Cl)cc1 | . | . | .
COc1ccc(CN(C)C[C@@H]2OCCCC[C@@H](C)Oc3ccc(NC(=O)c4ccncc4)cc3C(=O)N([C@H](C)CO)C[C@@H]2C)cc1 | / | . | .
O=C(CS(=O)c1ccc(C(F)(F)F)cc1[N+](=O)[O-])Oc1ccc(Cl)cc1 (centres undefined) | . | 110 | .
CC(=O)Nc1cccc(Oc2ccc3c(c2)C(=O)N(c2ccc(Oc4ccc(C)c(C)c4)cc2)C3=O)c1 | . | . | .
CNC(=O)NC(=O)CSc1nnc(-c2ccco2)o1 | . | . | .
COc1ccc(NC(=O)Nc2ccc3c(c2)CC(=O)N([C@@H](C)CO)C[C@H](C)[C@@H](CN(C)S(=O)(=O)c2ccc(F)cc2)O3)cc1 | . | . | .
CC1(C)CC[C@]2(C(=O)O)CC[C@]3(C)C(=CCC4[C@@]5(C)CC[C@H](O[C@@H]6O[C@H](C(=O)O)[C@@H](O[C@@H]7OC[C@@H](O)[C@H](O)[C@H]7O)[C@H](O)[C@H]6O)C(C)(C)C5CC[C@]43C)C2C1 (some centres undefined) | . | 116.3 | .
Cc1noc(C)c1NC(=O)Nc1ccc2c(c1)C(=O)N([C@H](C)CO)C[C@H](C)[C@@H](CN(C)Cc1ccc(C(F)(F)F)cc1)OCCCC[C@@H](C)O2 | . | . | .
C=CCNc1ncnc2c1sc1nc(CCCC)c3c(c12)CCCC3 | / | / | .
CCC(C)NC(=O)Cn1ncn2c(cc3sc(C)cc32)c1=O (centres undefined) | / | / | .
O=C(c1ccc2c(=O)n3c(nc2c1)CCCCC3)N1CCCC1 | / | / | .
COc1ccc2c(Sc3ccccc3)c(C(=O)N3CCc4ccccc43)[nH]c2c1 | / | / | .
Cc1ccc(S(=O)(=O)N(C)C[C@H]2Oc3c(NC(=O)Nc4ccc(F)cc4)cccc3C(=O)N([C@@H](C)CO)C[C@H]2C)cc1 | . | 98 | .
C[C@H](CO)N1C[C@H](C)[C@H](CN(C)Cc2ccc(Cl)c(Cl)c2)Oc2ccc(NC(=O)C3CC3)cc2CC1=O | . | . | .
C[C@@H]1CCCCO[C@@H](CN(C)C(=O)Nc2ccc(C(F)(F)F)cc2)[C@@H](C)CN([C@H](C)CO)C(=O)c2cc(NC(=O)Nc3ccc4c(c3)OCO4)ccc2O1 | . | . | .
C[C@@H]1CN([C@@H](C)CO)C(=O)c2cccc(NC(=O)Nc3ccc(C(F)(F)F)cc3)c2O[C@@H]1CN(C)Cc1ccc(Oc2ccccc2)cc1 | . | 95 | .
COc1ccc(NC(=O)COc2ccccc2[N+](=O)[O-])cc1Cl | . | . | .
CCOC(=O)c1cncc(C#CCOC(=O)c2ccc(Cl)cn2)c1 | / | / | .
O=C(Cc1ccccc1)NC1(C(=O)Nc2cccc(Cl)c2)CCCCC1 | / | / | .
C=CCOC(=O)[C@H]1[C@@H]2C(=O)O[C@@H](c3ccccc3)[C@@H](c3ccccc3)N2[C@@H](c2ccc(OCCOC(=O)[C@@H]3C[C@@H]4C(=O)NCC(=O)N4[C@@H]3c3ccc(O)cc3)cc2)[C@]12C(=O)Nc1ccccc12 | / | / | 116
CO[C@H]1O[C@H](CO)[C@@H](OC(=O)Nc2ccc3c(c2)OCO3)[C@@H]2OC(=O)[C@H](Cc3ccccc3)C/C=C/C[C@@H](Cc3ccccc3)C(=O)O[C@@H]12 | / | / | .
CC(C)CCOc1ccc(C(=O)C(CN2CCOCC2)c2ccccc2)cc1 (centres undefined) | / | / | .
CN(C)/N=C(\NO)c1c(F)cccc1Cl | / | / | .
CC(C)(C)c1cc(Sc2nc(N3CCOCC3)nc(N3CCOCC3)n2)cc(C(C)(C)C)c1O | / | / | .
CN(Cc1ccccc1)C(=O)Cn1nc(-c2ccc(Cl)cc2)ccc1=O | / | / | .
SMILES | PD-1 reversal | NOMO-1 viab | U2OS ROS induce
COc1cccc2sc(NC(=O)c3ccc(S(=O)(=O)N(C)C)cc3)nc12 | . | . | .
Cc1ccc(C(=O)NCC2CCCO2)cc1C (centres undefined) | / | / | .
COc1ccc(CN(C)C[C@H]2OCCCC[C@@H](C)Oc3ccc(NC(=O)Nc4ccc(C(F)(F)F)cc4)cc3C(=O)N([C@H](C)CO)C[C@@H]2C)cc1 | / | 85 | .
C[C@H]1CN([C@@H](C)CO)C(=O)c2cc(NC(=O)C3CCCCC3)ccc2O[C@H]1CN(C)Cc1ccncc1 | . | 97 | .
CC(=O)N(c1ccc2oc3c(c2c1)CCCC3)S(=O)(=O)c1ccccc1 | / | / | .
C=CCn1c(SCc2ccc(C#N)cc2Cl)nnc1-c1cccc(OC)c1 | / | / | .
C=CCNC(=O)[C@@H]1[C@H]2C(=O)O[C@H](c3ccccc3)[C@H](c3ccccc3)N2[C@H](c2ccc(OCCO)cc2)[C@@]12C(=O)Nc1ccc(C#CC3=CCCCC3)cc12 | / | / | .
Cc1cc(C)nc(Nc2n[nH]c(COc3cccc4cccnc34)n2)n1 | . | . | /
CN(C)CCCNc1ncnc2c1sc1nc(N3CCOCC3)c3c(c12)CCC3 | . | 98 | .
NC(=O)c1ccccc1NC(=O)CC(c1ccccc1)c1ccccc1 | / | / | .
O=C1CCN(S(=O)(=O)c2cccc(S(=O)(=O)c3ccc(Cl)cc3)c2)C2CCCCC12 (centres undefined) | / | / | .
Oc1ccc(CCCCC(CCc2ccc(O)cc2)O[C@@H]2OC[C@@H](O)[C@H](O)[C@H]2O)cc1 (some centres undefined) | / | / | .
CC(=O)NC(c1ccccc1)c1ccccc1 | . | . | .
Cc1nn(C)c(C)c1CNC(=O)c1ccc(N2CCOCC2)nc1 | / | / | .
Cc1ccccc1-n1c(SCCc2ccccc2)nc2ccccc2c1=O | / | / | .
S=C1NCN(Cc2ccccc2)CN1CC1CCCO1 (centres undefined) | / | / | .
O=C1O[C@@H](c2ccccc2)[C@@H](c2ccccc2)N2[C@@H](c3ccc(OCCO)cc3)[C@]3(C(=O)Nc4ccc(C#CC5(O)CCCCCC5)cc43)[C@@H](C(=O)N3CCCCCCC3)[C@H]12 | / | / | 135
COc1ccc(S(=O)(=O)Nc2ccc3c(c2)CC(=O)N([C@H](C)CO)C[C@@H](C)[C@H](CN(C)Cc2ccc(C(F)(F)F)cc2)O3)cc1 | . | ? | .
C=CCNC(=O)[C@H]1[C@@H]2C(=O)O[C@@H](c3ccccc3)[C@@H](c3ccccc3)N2[C@@H](c2ccc(OCCO)cc2)[C@]12C(=O)Nc1ccc(C#CC3(O)CCCCCC3)cc12 | / | / | .
Cc1ccc(NC2(c3nnnn3CCOC(=O)Nc3ccc(Cl)cc3)CCCCC2)cc1 | / | / | .
COc1ccc(NC(=O)Nc2cccc3c2O[C@H](CN(C)Cc2ccc(Cl)c(Cl)c2)[C@H](C)CN([C@H](C)CO)C3=O)cc1 | . | . | .
COc1ccc(S(=O)(=O)Nc2ccc3c(c2)CC(=O)N([C@@H](C)CO)C[C@H](C)[C@H](CN(C)Cc2ccc(C(F)(F)F)cc2)O3)cc1 | . | 108 | .
COc1ccc(S(=O)(=O)Nc2cccc3c2O[C@@H](CN(C)C(=O)Nc2ccc(F)cc2)[C@@H](C)CN([C@H](C)CO)C3=O)cc1 | . | 111 | .
O=C1N(CCS(=O)(=O)c2ccccc2)Cc2ccccc2[C@@H]2OC(c3ccc(OCCCO)cc3)=N[C@]12CCS(=O)(=O)c1ccccc1 | / | / | 96
N#CCCN(Cc1ccccc1)S(=O)(=O)c1ccccc1 | / | / | .
SMILES | PD-1 reversal | NOMO-1 viab | U2OS ROS induce
COc1cc(CC(CO)C(CO)Cc2ccc(O)c(OC)c2)ccc1O (centres undefined) | . | . | .
COc1cc(NC(=O)COc2cccc(C)c2C)ccc1-c1cc2ccccc2oc1=O | . | 131.1 | .
C[C@@H]1CN([C@@H](C)CO)C(=O)c2cc(NC(=O)Nc3cccc4ccccc34)ccc2O[C@@H]1CN(C)Cc1ccc(C(F)(F)F)cc1 | . | 106.4 | .
Cc1ccc(S(=O)(=O)Nc2cccc3c2O[C@@H](CN(C)C(=O)NC2CCCCC2)[C@@H](C)CN([C@@H](C)CO)C3=O)cc1 | . | . | .
COc1ccc([Si](C)(C)[C@@H]2[C@@H](CC(=O)N3Cc4ccccc4C[C@H]3CO)O[C@]3(C(=O)N(C)c4c(Br)cc(C)cc43)[C@H]2C)cc1 | / | / | .
CCOC(=O)c1ccc(NC(=O)c2ccco2)cc1 | . | . | .
COC(=O)COc1cccc(NC(=O)c2ccccc2)c1 | . | 121.7 | .
C[C@@H]1CN([C@H](C)CO)C(=O)Cc2cc(NS(=O)(=O)c3ccc(Cl)cc3)ccc2O[C@@H]1CN(C)Cc1ccc(-c2ccccc2)cc1 | . | 122 | .
C[C@@H]1CN([C@H](C)CO)C(=O)c2cc(NC(=O)C3CCCCC3)ccc2O[C@H]1CN(C)S(=O)(=O)c1cn(C)cn1 | . | . | .
COc1ccc(NC(=O)c2ccc(N(C)S(=O)(=O)c3ccc(OC)c(OC)c3)cc2)cc1OC | . | . | .
CC(C)S(=O)(=O)N[C@@H]1CCCN(Cc2ccc(OCCO)cc2)C1 | / | / | .
COc1cc(CN(C)Cc2cccc3ccccc23)c([N+](=O)[O-])cc1OC | . | . | 133
CCCc1ccc(OCC(O)CN2CC(C)OC(C)C2)cc1 (centres undefined) | / | / | .
